Screening data deposited in PubChem BioAssay by National Center for Advancing Translational Sciences (NCATS).
Rows were chosen to be rich in hits. Some 21% of all compounds tested hit in one or more screens of this group.
Shiga toxin inh = A qHTS for Small Molecule Inhibitors of Shiga Toxin; Vero cells, Shiga toxin protein synthesis inhibition reporter; inhibition, % at 38.7 µM; 290,000 compounds, 9.2% hits; in the data active = inhibition mostly above about 28%, no sharp cut-off; inactive = mostly below about 43%; also: 0% is about no effect
CHX counter = Cycloheximide Counterscreen for Small Molecule Inhibitors of Shiga Toxin; 300,000 compounds, 12% hits; AID 2314, 2010; cell reporter, cycloheximide protein synthesis inhibition counterscreen; max response, %; in the data active = max response mostly above about 13%, no sharp cut-off; inactive = mostly below about 14%; also: read at 38.3 µM for the half of the compounds with a filed dose; 0% is about no effect
Pf growth 48h = Primary qHTS for delayed death inhibitors of the malarial parasite plastid, 48 hour incubation. 310,000 compounds, 5.9% hits. Potency, µM (top dose mostly 28.7 µM), inactives show at the highest dose activity change, negative = inhibition, usual class: inhibitors. P. falciparum luciferase growth in erythrocytes, 48 h; also: potency is read from the fitted curve at half-maximal effect; % is scaled to controls: 0 for no effect and ±100 for the full control effect
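Luciferase-expressing P. falciparum in infected erythrocytes (2% hematocrit, 0.1% parasitemia final) in RPMI 1640/0.5% Albumax were exposed to compound for 48 hours at 37 C, 5% CO2; growth read as luminescence.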
Pf growth 96h = Primary qHTS for delayed death inhibitors of the malarial parasite plastid, 96 hour incubation. P. falciparum luciferase reporter growth, 96 h. Potency, µM (series often up to 28.7 µM), for inactives: at the top dose activity change, negative = inhibition, usual class: inhibitors. 320,000 compounds, 6.9% hits. AID 504834, 2011; also: potency is read from the fitted curve at half-maximal effect; % is scaled to controls: 0 for no effect and ±100 for the full control effect
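Parasite growth measured via integrated firefly luciferase reporter in P. falciparum. Infected erythrocytes at 2% hematocrit, 0.05% parasitemia final were treated 96 hours at 37 C under 5% CO2, and luminescence was read.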
The depositor's hits bear a star; i = inactive; ? = inconclusive; . = no result shown; + = active, no number; [ ] = dose if it differs, or a comment. Unless noted, calls follow the shape of the dose curve; as a rule, active = well fitted inhibition curve with a large enough effect; inconclusive = small, poorly fitted or top-dose-only effect, or another doubt; inactive = no such curve, though single readings can be large or run the other way.

SMILES	Shiga toxin inh	CHX counter	Pf growth 48h	Pf growth 96h
Cc1ccn2c(NC3CCCCC3)c(-c3cccc(-c4cccc(Cl)c4)c3)nc2c1	.	.	8.28µM*	10.4µM*
CC(=O)c1c(C)[nH]c(C(=O)OCC(=O)NCc2cccs2)c1C	.	.	63.6%	111.6%
CC(/C=C/c1ccccc1)=N/NC(=O)Cn1nnc(N)n1	29.7	-2.6	6.5%	2.2%
O=S(=O)(c1ccccc1F)N1CCc2ccccc2C1	10.2	-1.2	29.6%	i
Cc1cc(N)ccc1NC(=O)CN1CCOCC1	-6.2	-4.0	9.6%	2.3%
O=C(Nc1ccccc1)N(CCN1CCOCC1)Cc1ccccc1F	-3.1	15.2*	1.7%	1.1%
CCN(CC)S(=O)(=O)c1ccc(N2CCCCC2)c(NC(=O)/C(C#N)=C/c2ccc(OC)cc2)c1	-6.6	-5.2	?	11.7µM*
O=C(N/N=C/c1cc2c(cc1Br)OCO2)c1ccccn1	54.6*	42.8*	239.3%	303.1%
COc1ccccc1NC(=O)Cc1nnc(SCC(=O)c2ccc(F)cc2)n1C	-8.3	0.6	?	36.3%
O=C(CCNC(=O)c1ccco1)Nc1nc2ccccc2s1	.	.	15.3%	38.8%
CN1CCN(c2ccc(NC(=O)c3ccc4ccccc4c3)cc2)CC1	85.4*	30.8*	-18.6%	-40.6%
CCCCCCN(C(=O)CCCCCN1C(=O)NC(c2ccc(-c3ccccc3)cc2)C(C(=O)OCc2ccccc2)=C1C)C(C(=O)NCCCC)c1ccc(OCC(=O)OC)c(C(=O)OC)c1 (stereo unspecified)	-1.3	-6.5	2.33µM*	2.62µM*
CCc1ccc(OCC(=O)NC(NC(=S)Nc2ccccc2)C(Cl)(Cl)Cl)cc1 (stereo unspecified)	-12.0	-0.6	13.1µM*	-0.3%
CN(C)C1CCN(C(=O)c2cccc(OC3CCN(S(=O)(=O)N(C)C)CC3)c2)C1 (stereo unspecified)	1.5	2.6	4.0%	?
CCOC(=O)c1cnc2ccc(OCC)cc2c1NCCCN1CCOCC1	14.7	17.6*	?	5.9%
COc1ccc(C)cc1Nc1nc(N)c2ccccc2n1	55.5*	28.2*	?	?
O=[N+]([O-])c1cccc(NC(=S)NCCc2ccccc2)c1	60.2*	39.4*	?	-33.0%
Cc1ccc2[nH]c(=O)c(CN(CCN3CCOCC3)C(=O)Nc3ccccc3F)cc2c1	-2.5	-1.3	?	7.1%[5.75 µM]
Nc1c(-c2ccc(Cl)cc2)cnn1-c1cc(C(F)(F)F)cc(C(F)(F)F)c1	-8.9	-0.5	-14.5%	-14.0%
CCOc1ccccc1C(=O)Nc1cc(Cl)ccc1O	-4.5	-1.0	3.29µM*	.
O=C(NCc1ccco1)c1cc2ccc(O)cc2oc1=O	21.2	17.5	104.5%	.
CC(=O)Nc1cc(C(=O)OCC(=O)c2ccc(Cl)cc2Cl)ccc1C	3.0	1.3	13.1%	28.2%
COC(=O)c1cc(NC(=O)Cc2cc(OC)c(OC)c(OC)c2)cc(C(=O)OC)c1	-6.9	0.8	-9.5%	?
C/C(=N\NC(=O)c1ccc(CN2CCOCC2)cc1)c1ccc(NC(=O)c2ccccc2)cc1	63.2*	40.8*	261.3%	39.2%
O=C(Nc1nnc(CCS(=O)(=O)c2ccc3ccccc3c2)s1)c1cccs1	-14.1	-2.5	15.4%	17.3%
SMILES	Shiga toxin inh	CHX counter	Pf growth 48h	Pf growth 96h
COCc1cc(=O)n2[nH]cc(-c3ccccc3)c2n1	.	18.8*	29.7%	-18.1%
Cc1ccccc1CNC(=O)CN(c1cccc([N+](=O)[O-])c1)S(C)(=O)=O	-3.3	1.2	-3.3%	-36.5%
Cc1ccc(CN2CCN(C(=O)CC(C)C)CC2)cc1	.	7.7	2.7%	?
CCS(=O)(=O)c1nc(S(=O)(=O)c2ccc(Cl)cc2)c(N2CCC3(CC2)OCCO3)s1	-2.7	-2.3	-15.0%	-0.3%
COc1cc(NS(=O)(=O)c2ccc(N/C=C\C(=O)c3ccc(F)cc3)cc2)nc(OC)n1	94.2*	71.2*	20.4%	437.8%
COc1ccc(C(=O)Nc2cc(C)nn2-c2ccc(F)cc2)cc1	-6.1	-1.6	-13.3%	-2.0%
C[C@@H]1[C@@H](Sc2ccccc2)CC(=O)O[C@@H]1c1ccc(-c2ccccc2)cc1	81.8*	63.1*	.	.
O=C(O)C1CCCCN1S(=O)(=O)c1ccc(Cl)s1 (stereo unspecified)	-15.9	0.2	.	9.28µM*
COc1ccc(OC)c(Nc2nc(N)c([N+](=O)[O-])c(N3CCOCC3)n2)c1	-7.6	1.1	?	?
O=C(NCC1CCCO1)c1ccc(COCC(F)(F)C(F)F)cc1 (stereo unspecified)	26.0	19.0*	33.1%	.
COc1ccc(C(=O)N/N=C/c2ccc(OC)c(COc3ccc(F)cc3F)c2)cc1	-2.0	10.1	?	-1.6%
Cc1ccc2cc3cc(C(=O)NC4CC4)oc3nc2c1	30.4	26.4*	-5.3%	?
Cc1ccc(-n2nnnc2SCC(=O)N2CCN(C(=O)c3ccco3)CC2)c(C)c1	-0.5	-4.3	-19.2%	6.57µM*
COCCn1c(N/N=C(C)/C=C/c2ccccc2)nc2c1c(=O)[nH]c(=O)n2C	-15.0	0.9	-7.0%	?
CCCn1c(N)c(C(=O)CSc2nc(N)cc(=O)[nH]2)c(=O)n(C)c1=O	.	.	?	4.65µM*
CC(C)CC(=O)Nc1ccc(-c2nc3ccccc3c(=O)o2)cc1	-4.0	-3.0	11.6%	7.3%
Cc1nnc(SCC(=O)N(C)c2ccccc2)n1Cc1ccccc1	2.9	-0.2	6.6%	?
C#CCOCCOCCOCCNc1nc(N2CCN(C(=O)[C@H](CCCCN)n3cc([C@@H](N)CO)nn3)CC2)nc(N2CCN(C(=O)[C@H](Cc3cc4ccccc4[nH]3)n3cc([C@@H](N)CC(C)C)nn3)CC2)n1	-12.8	-3.1	7.5%	-7.2%
CN(C)S(=O)(=O)c1ccc(Cl)c(NC(=O)CN2C(=O)NC(C)(C3CC3)C2=O)c1 (stereo unspecified)	-2.1	-5.6	-12.3%	?
CCOc1ccc(N(CC(=O)NCc2ccccc2C)S(C)(=O)=O)cc1	68.3*	41.7*	32.5%	266.1%
CCSc1nc2sc3c(c2c(=O)n1-c1ccccc1)CCN(C(C)C)C3	-2.4	-3.1	1.47µM*	0.828µM*
CCC(C)NC(=O)c1nc2c(nnn2Cc2ccccc2Cl)c(=O)[nH]1 (stereo unspecified)	6.4	-1.5	1.7%	16.6%
Cc1ccccc1NC(=S)NCCSc1ccc(Cl)cc1	10.2	6.8	-25.7%	50.9%
